Reference: ChEMBL document CHEMBL1857833, “Screening and optimization of specific chemical series against human African Trypanosomiasis (HAT)”
Out of some 4,400 compounds screened, about 390 (8.9%) showed an effect of 50% or more. What follows is part of a selection rich in strong results, with near analogues and random picks from the rest.

System: Trypanosoma brucei
Test: DNDI: Inhibition of Human African Trypanosomiasis, SBRI 427, in vitro at 2 ug.mL-1
Assay type: functional

| Structure (SMILES) | % inhibition [%] |
| --- | --- |
| COc1ccc(CCN(C)Cc2coc(-c3ccc(O)cc3)n2)cc1OC | -29 |
| COc1cc(C)ccc1Oc1nc(C)ccc1/C(=N/O)NCc1ccccn1 | -7 |
| O/N=C(\NCc1ccccc1)c1cccnc1Oc1c(F)c(F)cc(F)c1F | 10 |
| Cc1cccc(N2CCN(Cc3coc(-c4ccc(OC(F)(F)F)cc4)n3)CC2)c1C | -7 |
| N/C(=N\O)c1cccnc1Oc1cccc(C(F)(F)F)c1 | 46 |
| N#CCCN(Cc1coc(-c2cccc(F)c2)n1)CC1CCCO1 (centres undefined) | -9 |
| CCC(CC)N/C(=N\O)c1cccnc1Oc1ccccc1SC | 99 |
| COc1cccc(Oc2ccc(/C(=N/O)NCc3cccs3)cn2)c1 | 2 |
| CCOc1ccccc1-c1nc(CN(CCC#N)CC2CCCO2)co1 (centres undefined) | -20 |
| Cc1ccccc1-c1nc(CN2CCN(C/C=C/c3ccccc3)CC2)co1 | -34 |
| CCOc1ccccc1-c1nc(CNCc2ccc(C(F)(F)F)cc2)co1 | 6 |
| CCN(Cc1ccccc1)Cc1coc(-c2cc(OC)c(OC)c(OC)c2)n1 | -20 |
| CC(C)(C)COc1ncccc1/C(=N/O)N1CCCc2ccccc21 | 100 |
| CSc1ccccc1Oc1ncccc1/C(=N/O)N1CCN(c2ccc(F)cc2)CC1 | 19 |
| COc1cccc(CN/C(=N\O)c2ccc(C)nc2Oc2cc(Cl)ccc2Cl)c1 | -48 |
| FC(F)(F)Oc1ccc(-c2nc(CNCc3ccccc3OC(F)(F)F)co2)cc1 | -17 |
| CN(Cc1cccnc1)/C(=N\O)c1ccc(Oc2cc(Cl)ccc2Cl)nc1 | -14 |
| Cc1cc(C)cc(Oc2ccc(/C(=N/O)NCc3ccccc3)cn2)c1 | -3 |
| CCOc1ccc(-c2nc(Cn3ccnc3C(C)C)co2)cc1 | 10 |
| Cc1ccc(-c2nc(CNC(C)C3CCCCC3)co2)cc1 (centres undefined) | 25 |
| O/N=C(\NCC1CCCCC1)c1ccnc(Oc2ccc(Cl)cc2)c1 | 98 |
| Cc1ccccc1CN/C(=N\O)c1ccnc(Oc2cccc3cccnc23)c1 | 43 |
| CCOc1ccccc1Oc1ncccc1/C(=N\O)NCc1ccncc1 | 0 |
| Cc1ccc(/C(=N/O)N(C)Cc2ccco2)c(Oc2cccc3c2CCCC3)n1 | -8 |
| Cc1ccc(/C(=N/O)NCc2cc(F)ccc2F)c(Oc2cc(Cl)ccc2Cl)n1 | -39 |
| c1ccc(-c2nc(CNCC3CC3)co2)cc1 | 28 |

| Structure (SMILES) | % inhibition [%] |
| --- | --- |
| CCN(Cc1coc(-c2ccccc2F)n1)c1ccc(C)cc1 | -32 |
| CC1(C)[C@H]2CC[C@@H](CNCc3coc(-c4ccc(F)cc4)n3)[C@@H]1C2 | 99 |
| CCOc1ccccc1-c1nc(CN(CC)c2cccc3ccccc23)co1 | 4 |
| Cc1ccc(C(C)C)c(Oc2cc(/C(=N/O)Nc3ccc(C(C)C)cc3)ccn2)c1 | 21 |
| CSCCN/C(=N\O)c1cccnc1Oc1cccc2ccccc12 | 11 |
| COc1ccc(Oc2ncccc2/C(=N/O)NCc2ccc(C)o2)cc1 | 5 |
| CCC(C)(C)N/C(=N\O)c1ccc(Oc2cc(C)cc(C(C)C)c2)nc1 | 91 |
| CC(C)COc1ncccc1/C(=N/O)NCc1ccccc1 | 37 |
| O/N=C(\NC1CCc2ccccc21)c1ccc(Oc2ccc(Cl)cc2)nc1 (centres undefined) | -11 |
| Cc1cn(/C(=N\O)c2ccc(Oc3ccc(Cl)cc3)nc2)cn1 | 5 |
| CSc1ccc(Oc2nc(C)ccc2/C(=N/O)n2nc(C)cc2C)cc1C | 16 |
| O/N=C(\NC1CCCCC1)c1ccnc(Oc2ccc(Cl)cc2)c1 | 99 |
| Cc1cc(C)cc(CN/C(=N\O)c2ccc(C)nc2Oc2cc(Cl)ccc2Cl)c1 | 64 |
| CC(NCc1coc(-c2ccc(C(F)(F)F)cc2)n1)C1CCCCC1 (centres undefined) | 7 |
| Cc1ccc(/C(=N/O)N2CCC(N(C)C)C2)c(Oc2cccnc2)n1 (centres undefined) | 7 |
| C#CC1(NCc2coc(-c3cccc(F)c3)n2)CCCCC1 | 18 |
| CCCN(Cc1coc(-c2ccccc2Cl)n1)C(C)CC (centres undefined) | -11 |
| COc1cc(C)ccc1Oc1nc(C)ccc1/C(=N/O)NC(C)C | 29 |
| O/N=C(/c1cccnc1Oc1ccc(-n2cncn2)cc1)N1CCCc2ccccc21 | 10 |
| Cc1cc(C)n(/C(=N\O)c2ccc(Oc3ccc4ccccc4c3)nc2)n1 | 12 |
| CCCN(Cc1coc(-c2cccc(C)c2)n1)c1ccccc1 | 7 |
| CCOC(=O)C1CCCN(Cc2coc(-c3ccc(Br)cc3)n2)C1 (centres undefined) | 0 |
| O/N=C(\NC1CCc2ccccc21)c1ccc(Oc2c(F)c(F)cc(F)c2F)nc1 (centres undefined) | 19 |
| Cc1ccc(Oc2cc(/C(=N/O)NCC3CC3)ccn2)c2c1CCC2 | 40 |
| O/N=C(\NC1CCC1)c1ccc(Oc2ccc3oc4ccccc4c3c2)nc1 | 94 |
| C=CCc1ccc(Oc2ccc(/C(=N/O)NCc3ccncc3)cn2)c(OC)c1 | 80 |

| Structure (SMILES) | % inhibition [%] |
| --- | --- |
| CCCC(C)NCc1coc(-c2ccccc2Br)n1 (centres undefined) | -7 |
| Oc1ccc(-c2nc(CN(Cc3ccccc3)c3ccccc3)co2)cc1 | 11 |
| O/N=C(\Nc1ccon1)c1ccc(Oc2cccc3cccnc23)nc1 | 13 |
| Cc1cccc(Oc2ccc(/C(=N/O)NCC3CCCCC3)cn2)c1 | 36 |
| CC1(C)Cc2cccc(Oc3ccc(/C(=N/O)NC4CCc5ccccc54)cn3)c2O1 (centres undefined) | 10 |
| Cc1ccc(/C(=N/O)NC2CC2)c(Oc2cccc3cccnc23)n1 | 29 |
| Cc1ccc(-c2nc(CNc3cc(C)nn3-c3ccccc3)co2)cc1 | 10 |
| CCN(/C(=N\O)c1ccnc(Oc2ccc(Cl)cc2)c1)C(C)C | 74 |
| COc1ccc(CCN(C)Cc2coc(-c3cc(OC)c(OC)c(OC)c3)n2)cc1OC | 9 |
| Cc1ccc(/C(=N/O)NCc2ccccn2)c(Oc2cc(Cl)ccc2Cl)n1 | 30 |
| O/N=C(\NCc1cccnc1)c1cccnc1Oc1ccc(Cl)cc1 | 4 |
| CCN(Cc1coc(-c2cccc(OC)c2)n1)c1cccc(C)c1 | -18 |
| Cc1ccc(Oc2ncccc2/C(=N/O)NCc2ccccc2)cc1 | 12 |
| O/N=C(/c1ccc(Oc2ccc(Cl)cc2)nc1)N1CCCCCC1 | -7 |
| Cc1cccc(Oc2nc(C)ccc2/C(N)=N/O)c1 | -4 |
| Cc1ccc(Oc2nc(C)ccc2/C(=N/O)NCCN2CCCCC2)c(C)c1 | 0 |
| Cc1ccc(Oc2nc(C)ccc2/C(=N/O)NC2CC2)cc1 | 30 |
| COc1cccc(Oc2ccc(/C(=N/O)N3CCN(c4ccccc4)CC3)cn2)c1 | -6 |
| CN(Cc1coc(-c2cccc3ccccc23)n1)C1CCCCC1 | 82 |
| Cc1ccc(/C(=N/O)N2C(C)C=CC2C)c(Oc2ccc(F)c(Cl)c2)n1 (centres undefined) | 8 |
| CCN(CC)CCNCc1coc(-c2ccccc2Cl)n1 | -11 |
| O/N=C(\NCc1cccs1)c1cccnc1Oc1c(F)cccc1F | 73 |
| O/N=C(\NCC1CCCCC1)c1ccc(Oc2cc(Cl)ccc2Cl)nc1 | 76 |
| CCOc1ccc(-c2nc(CNCc3ccccc3C(F)(F)F)co2)cc1 | 1 |
| Cc1ccccc1-c1nc(CN(C)C2CCN(Cc3ccccc3)C2)co1 (centres undefined) | 8 |
| CCCN/C(=N\O)c1cccnc1Oc1ccc2ccccc2c1 | 25 |

| Structure (SMILES) | % inhibition [%] |
| --- | --- |
| CN(/C(=N\O)c1ccc(Oc2cccc3ccccc23)nc1)C1CCCCC1 | 25 |
| CC(C)c1cccc(Oc2cc(/C(=N/O)N3CCN(C)CC3)ccn2)c1 | 4 |
| O/N=C(/c1cccnc1Oc1ccc(F)cc1Cl)N1CCCC1 | 13 |
| Cc1ccc(/C(=N/O)NC2CCCC2)c(Oc2cc(Cl)ccc2Cl)n1 | 100 |
| COCC(C)N/C(=N\O)c1cccnc1OCC(C)C (centres undefined) | 5 |
| Cc1ccc(Oc2nc(C)ccc2/C(=N/O)N2CCN(C)CC2)cc1 | 19 |
| Cc1ccc(/C(=N/O)NCC2CCCCC2)c(Oc2ccc3ccccc3c2)n1 | 18 |
| Cc1ccc(/C(=N/O)NC2CCC(C)CC2)c(Oc2ccc3oc4ccccc4c3c2)n1 (centres undefined) | 3 |
| CC1CC(C)CN(/C(=N\O)c2cccnc2Oc2ccccc2)C1 (centres undefined) | 10 |
| COc1ccc(-c2nc(CN3CCN(c4cccc(Cl)c4)CC3)co2)cc1 | 10 |
| COc1ccc(CN/C(=N\O)c2cccnc2Oc2c(F)cccc2F)cc1 | -7 |
| Cc1ccc(Oc2nc(C)ccc2/C(=N/O)NCc2c(F)cccc2F)cc1 | 13 |
| CCN(Cc1coc(-c2cccc3ccccc23)n1)C(C)C | -1 |
| O/N=C(\NCc1cccs1)c1cccnc1OCc1ccccc1 | 10 |
| COc1cc(CNCc2coc(-c3ccc(C(F)(F)F)cc3)n2)cc(OC)c1 | -1 |
| COc1ccc(CN/C(=N\O)c2ccnc(Oc3ccc(C)c4c3CCC4)c2)cc1 | 21 |
| CCCCN(Cc1coc(-c2ccccc2Cl)n1)c1ccccc1 | 10 |
| COCC(C)N/C(=N\O)c1cccnc1Oc1ccccc1OCc1ccccc1 (centres undefined) | -7 |
| Cc1cc(C)cc(CN/C(=N\O)c2cccnc2OCc2ccccc2F)c1 | 83 |
| CC(C)CN/C(=N\O)c1cccnc1Oc1ccccc1 | 17 |
| Cc1ccc(/C(=N/O)NCC(C)(C)C)c(OCc2cccc(F)c2)n1 | 96 |
| Cc1cccc(-c2nc(CNCc3ccncc3)co2)c1 | -16 |
| c1ccc(Oc2ccc(NCc3coc(-c4cccc5ccccc45)n3)cc2)cc1 | 1 |
| C[C@@H]1C(NCc2coc(-c3cccc4ccccc34)n2)C[C@H]2C[C@@H]1C2(C)C (some centres undefined) | 95 |
| CCCCCCC(C)NCc1coc(-c2ccccc2OCC)n1 (centres undefined) | 41 |
| CCC(CC)N/C(=N\O)c1ccc(Oc2ccc(Cl)cc2)nc1 | 96 |
